Data as given in PubChem BioAssay (NCI).
Values joined by “and” are separate entries in the source; they are usually repeats but may differ in a detail not shown here. Equal values may be shown once. Compounds without any hit were thinned out: in the full panel of roughly 79,000, 15% have a hit. A number with no mark means an inactive call. Active and inactive are the calls of the source. Cut-off read from the data, not from the text of the source: active = growth inhibition above about 70%; inactive = the rest. Where a SMILES comes first, the peptide text is derived from it. The star is where a group is joined. Cbz = O=C(OCc1ccccc1)*

Key:
[1] = NCI Yeast Anticancer Drug Screen. Data for the rad50 strain (AID 155);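 note: 0% = growth of vehicle-only cultures of the same strain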; settings: S. cerevisiae rad50 strain growth inhibition, hits give high values; at 50.0 µM unless noted
Procedure, shortened: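 Compounds were tested on a yeast strain with an engineered DNA damage repair alteration; the reported value is growth inhibition normalised to vehicle treatment.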

[2] = NCI Yeast Anticancer Drug Screen. Data for the mec2-1 strain (AID 157); settings: S. cerevisiae mec2-1 strain, hits give high values; at 50.0 µM unless noted
Procedure, shortened: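 Yeast mec2-1 mutant treated with compound. Readout: growth inhibition vs vehicle controls.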

[3] = NCI Yeast Anticancer Drug Screen. Data for the sgs1 mgt1 strain (AID 161);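 note: 0% = growth of cultures given vehicle only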; settings: S. cerevisiae sgs1 mgt1 strain, hits give high values; at 50.0 µM unless noted
Procedure, shortened: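 Read-out: growth inhibition vs vehicle controls. Cells: mutant yeast strain deficient in DNA damage repair.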

[4] = NCI Yeast Anticancer Drug Screen. Data for the cln2 rad14 strain (AID 165);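 note: 0% = growth equal to vehicle treated cultures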; settings: S. cerevisiae cln2 rad14 strain, hits give high values; at 50.0 µM unless noted
Procedure, shortened: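 cln2 rad14 yeast strain; compound exposure; growth inhibition read vs vehicle controls.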

[5] = NCI Yeast Anticancer Drug Screen. Data for the bub3 strain (AID 167); settings: S. cerevisiae bub3 mutant strain, hits give high values; at 50.0 µM unless noted
Procedure, shortened: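 Growth of a checkpoint-deficient yeast mutant is measured after compound exposure. Values represent inhibition relative to vehicle.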

[6] = NCI Yeast Anticancer Drug Screen. Data for the mlh1 rad18 strain (AID 175); settings: S. cerevisiae mlh1 rad18 strain growth inhibition, hits give high values; at 50.0 µM unless noted
Procedure, shortened: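 Yeast w/ defined DNA-repair lesions; compound exposure; growth vs vehicle controls → % inhibition.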

Row | Structure (SMILES) | growth inhibition [1] | growth inhibition [2] | growth inhibition [3] | growth inhibition [4] | growth inhibition [5] | growth inhibition [6]
1 | O=C1c2c(ccc3c2CCCC3)CC1Cc1ccc2c(c1)CCCC2 (stereo unspecified) | -22% | -15.2% | -18.8% | -25.1% | -17.4% | -37.7%
2 | CCN(CC)c1c(C)c(-c2ccccc2)n[n+]([O-])c1-c1ccccc1 | 35.9% | 24.1% | 14.4% | 1.85% | 17.9% | 24.8%
3 | Nc1cc(S(=O)(=O)O)c(O)c2c1C(=O)c1c(O)c(S(=O)(=O)O)cc(N)c1C2=O | -17.6% | -1.75% | -2.55% | -12.8% | -9.35% | -18%
4 | COc1cccc(C2SC(N)=Nc3c2c(C)nn3C(=O)c2ccccc2O)c1 (stereo unspecified) | 19.7% | 9.25% | 33.1% | 17.6% | 38% | 24.9%
5 | CCC1(CC)C(=O)NN(C(=O)c2ccc(Cl)cc2)C1=O | -4.9% | -22.9% | 28.4% | 7.15% | -5.6% | -37.5%
6 | CC1=Nc2ccccc2SC2(C1)C(C1COC(C)(C)O1)OC1OC(C)(C)OC12 (stereo unspecified) | 7.4% | 11.1% | 21.1% | 21.4% | -9.55% | 12.8%
7 | CCCCC(NC(=O)C(C)NC(=O)OCc1ccccc1)C(=O)O (stereo unspecified) | 2% | 6.3% | 3.4% | 4.75% | 12.8% | -9.6%
8 | CCOC(=S)Nc1ccccc1[N+](=O)[O-] | 8.05% | -10.6% | 0.05% | -57.6% | -23.6% | -9.15%
9 | CC1=CC(=C2C=C(C)C(=O)C(C)=C2)C=C(C)C1=O | 9.85% | -6.65% | 24.4% | -0.25% | 4.25% | 14.2%
10 | Cc1cc(=O)[nH]c2[nH]c(=O)ccc12 | -11.4% | 0.05% | -1.5% | -6.35% | -2.2% | 2%
11 | CCOC(=O)c1cc(/C=C/C(C)=C/C(=O)OC)n(C)c1C | 74.5% (active) | 56% | 79.5% (active) | 34.5% | 80.2% (active) | 58.5%
12 | CCC(CC)/C(=N/Nc1ccc([N+](=O)[O-])cc1[N+](=O)[O-])C1=CCCCC1 | -8.3% | -12.1% | -5.1% | -24.1% | -7.3% | -15.7%
13 | CCN(CC)CCOc1ccc(N2C(=O)c3cc(OC)c(OC)cc3C2=O)cc1 | -23.4% | -19% | -14.9% | 5.25% | -32.1% | -34.5%
14 | NC(=O)C(Cc1ccccc1)NC(=O)C(Cc1ccccc1)NC(=O)C(Cc1ccccc1)NC(=O)OCc1ccccc1 (stereo not drawn) (Cbz-Phe-Phe-Phe-NH2; configuration not given here) | 25.6% | 7.8% | 17.6% | -12% | -5.2% | 21.9%
15 | COc1ccc(OC2OC(CO)C(O)C(O)C2O)cc1 (stereo unspecified) | 8.9% | -0.1% | -4.3% | 18.1% | 6.5% | -50.6%
16 | CCc1ccc2nccc(NCCCN(C)C)c2c1[N+](=O)[O-] | 3.55% | -13.4% | 6.7% | 15.2% | -17.7% | 13.5%
17 | COc1ccc(C=NCC(OC)OC)cc1OCc1ccccc1 | -14.9% | 7.15% | 14% | -16.4% | -3.05% | 12.4%
18 | CC(=O)c1cccc(OC(=O)Nc2ccccc2)c1 | 6.45% | -10.2% | 2.5% | 4.3% | -1.45% | 22.4%
19 | CCCCN1C(=O)CC2[C@@H]3CCc4cc(OC(C)=O)ccc4C3CC[C@]2(C)C1=O (stereo partly specified) | 11.3% | 4.15% | 5.45% | 26.6% | -7.3% | -0.1%
20 | NCCNCCNCCN | -12.4% and -8.1% | -7.65% and -20.7% | 3.1% | -28.9% | -5.35% | -19.4% and 29.1%
21 | c1cncc(C2N3CCCCC3[C@@H]3c4[nH]c5ccccc5c4CCN23)c1 (stereo partly specified) | -26.6% | -40.5% | -22.8% | -8.25% | -15.1% | -26.9%

Row | Structure (SMILES) | growth inhibition [1] | growth inhibition [2] | growth inhibition [3] | growth inhibition [4] | growth inhibition [5] | growth inhibition [6]
22 | COc1ccc(O)cc1C=O | -6.4% | -7.05% | -10.6% | 4% | -7.35% | -4.75%
23 | O=C(/C=C/c1ccc(OCc2ccccc2)cc1)c1cccc([N+](=O)[O-])c1 | 4.7% | 6.35% | -5.85% | 9.15% | -0.05% | 12.2%
24 | CN(Cc1ccccc1)C(=O)Nc1ccc(Cl)c(Cl)c1 | 95.8% (active) | 99% (active) | 99% (active) | 97.1% (active) | 97.7% (active) | 98.5% (active)
25 | N#Cc1[nH]c(=O)n(-c2ccccc2)c1N | -40.2% | -57.8% | -60.2% | -22.4% | -17.2% | -37%
26 | CC(C)CC(C)COC(=O)c1c(Cl)c(Cl)c(Cl)c(Cl)c1C(=O)O (stereo unspecified) | 66.6% | 62.6% | 77.9% (active) | 63.4% | 72.8% (active) | 77.3% (active)
27 | Cc1ccc(S(=O)(=O)CBr)cc1 | 5.35% | 14% | 6.9% | 3.3% | 4.6% | 5.2%
28 | Cc1cc(-c2ccc(N=Nc3ccc4c(S(=O)(=O)O)cc(S(=O)(=O)O)c(N)c4c3O)c(C)c2)ccc1N=Nc1ccc2c(S(=O)(=O)O)cc(S(=O)(=O)O)c(N)c2c1O | -137% and -0.25% | -40.7% and -71.1% | -56.4% and -33.9% | -147% and -4.9% | -118% and -26.3% | -49.2% and -11.2%
29 | BrC1(Br)C2CCCCCCC21 (stereo unspecified) | -26.6% | 4.85% | 3.15% | -6.6% | -21.1% | -29.7%
30 | O=C(c1ccccc1)c1ccc(O)cc1 | 3.5% | 3.05% | 21.4% | 13.9% | -1.75% | 24.9%
31 | CC(C)(C)CC(C)(C)c1ccc(O)c(CN2CCCCC2)c1 | 10.2% | 8.55% | 26.1% | -6.7% | 16.6% | 8.65%
32 | CN(Cc1cc(Br)cc(Br)c1O)Cc1c(O)ccc2ccccc12 | 98.8% (active) | 98.8% (active) | 98.8% (active) | 97.3% (active) | 98.2% (active) | 98.8% (active)
33 | Cc1ccc(NC(=O)C(=O)CC(=O)c2sc(Nc3c(C)cccc3C)nc2C)cc1C | 13.4% | -9.95% | 1.85% | -27.7% | -23.4% | -2%
34 | O=c1[nH]c2cc(Cl)c([N+](=O)[O-])cc2o1 | 12.1% | -0.5% | -0.5% | -18.1% | -14.9% | 16.7%
35 | CCOC(=O)c1sc(N)nc1N1CCCC1 | 1.65% | -23.9% | -9.65% | 10.1% | 7% | -2.25%
36 | O=C(Nc1cccc2ccccc12)c1ccc(Cl)cc1Cl | 4.15% | 14.9% | 21.5% | 1.35% | 8.55% | 4.65%
37 | O=C(NCc1ccc(Cl)cc1)NC1CCCCC1 | 5.75% | 36.9% | 35.5% | 2.7% | 20.9% | 46%
38 | CCCCCCCCCCCCCC(=O)OCCC(C)C | -5.85% | 0.25% | 7.25% | -18.9% | 3.4% | -7.3%
39 | CC(C)COC(c1ccccc1)c1ccccc1 | -9.5% | -9.75% | 5.15% | 18.8% | -12.8% | -4.75%
40 | O=C(Nc1ccc(S(=O)(=O)c2ccc(F)cc2)cc1)OC1CCCCC1 | 35.9% | 5.85% | 38.9% | 18.1% | 4.4% | 18.4%
41 | OCCCCC1CCCc2ccccc21 (stereo unspecified) | 17.3% | 16.1% | 3.15% | -4.55% | -1.85% | -3.45%
